From PubChem BioAssay (EPA / NIEHS)
The source made the active and inactive calls. The calls were made as follows: active = hit-call score of the fitted dose curve at least 0.9, where 1 is the maximum; inactive = score below 0.9.

The compounds below were run on Vascular cell adhesion molecule 1 (VCAM1), VCAM1 (gene 7412) (assay: BSK_LPS_VCAM1: BioMAP Diversity Plus: LPS Assay for Vascular cell adhesion molecule 1 (VCAM1) Biomarker Activity (AID 2283086)). Conditions: primary human HUVEC with PBMC; actives raise or lower the signal.
Experimental: BSK_LPS is a cell-based, multiplexed-readout assay that uses umbilical vein endothelium and peripheral blood mononuclear cells, a human vascular primary cell co-culture, with measurements taken at 24 hours after chemical dosing in a 96-well plate.BSK_LPS_VCAM1 is an assay component measured in the BSK_LPS assay. It measures VCAM-1 antibody related to regulation of gene expression using ELISA technology.Data from the assay component BSK_LPS_VCAM1 was analyzed into 1 assay endpoint. This assay endpoint, BSK_LPS_VCAM1, was analyzed with bidirectional fitting relative to DMSO as the negative control and baseline of activity. Using a type of binding reporter, gain or loss-of-signal activity can be used to understand changes in the signaling as they relate to the gene VCAM1. Furthermore, this assay endpoint can be referred to as a primary readout, because this assay has produced multiple assay endpoints where this one serves a signaling function. To generalize the intended target to other relatable targets, this assay endpoint is annotated to the cell adhesion molecules intended target family, where the subfamily is Immunoglobulin CAM.
The levels of cell surface (or secreted, indicated by the prefix "s") biomarker endpoints were measured by ELISA. Overt cytotoxicity to cells in confluent adherent cultures (all systems other than the BT system) was assessed by measuring total protein levels using sulforhodamine B (SRB) staining in parallel cultures at the time of biomarker measurements, indicated as SRB endpoints. For proliferation assays for adherent cell types, individual cell types are cultured at sub-confluence and relative cell numbers quantified by SRB staining at time points optimized for each system (48 h: 3C and CASM3C systems; 72 h: BT and HDF3CGF systems; 96 h: SAg system). SRB was performed by staining cells with 0.1% SRB after fixation with 10% TCA and reading wells at 560 nm.Viability and proliferation of PBMC (T cells) was quantified by Alamar Blue reduction for the SAg and BT systems. For PBMC viability (referred to as PBMC Cytotoxicity within the assay endpoint names), cells were plated (75,000/well in a 96-well plate) and then chemical samples added for 1 h before addition of activators, SEB and TSST-1 (20 ng/mL final concentration each). Cells were incubated for 90 h. Then, Alamar Blue (20 uL/well) (Invitrogen, Cat DAL1100) was added for 6 h, and the plates were read with a fluorescence microplate reader at 546/580 nm (excitation/emission). For PBMC proliferation, cells were plated and activated as above but incubated for only 16 h prior to addition of Alamar Blue. Plates were read after 6 h.

SMILES | AC50 | outcome
CNC(=O)ON=C(SC)C(=O)N(C)C | 10.2 µM (active) | 
CCOP(=O)(SC(C)CC)N1CCSC1=O (stereo not given) |  | inactive
COc1cc(OC)nc(Sc2cccc(Cl)c2C(=O)O)n1 |  | inactive
CN(C)C(=O)Nc1cccc(C(F)(F)F)c1 |  | inactive
CCC(=O)Nc1ccc(Cl)c(Cl)c1 |  | inactive
CCc1cccc(CC)c1N(COC)C(=O)CCl | 26.9 µM (active) | 
CCCCOC(=O)c1ccccc1C(=O)O |  | inactive
CSc1nc(NC(C)C)nc(NC(C)C)n1 |  | inactive
CCc1cnc(C2=NC(C)(C(C)C)C(=O)N2)c(C(=O)O)c1 (stereo not given) |  | inactive
Nc1c(Cl)cc([N+](=O)[O-])cc1Cl |  | inactive
CC[C@H](C)[C@H]1O[C@]2(C=C[C@@H]1C)C[C@@H]1C[C@@H](C/C=C(\C)[C@@H](O[C@H]3C[C@H](OC)[C@@H](O[C@H]4C[C@H](OC)[C@@H](NC)[C@H](C)O4)[C@H](C)O3)[C@@H](C)/C=C/C=C3\CO[C@@H]4[C@H](O)C(C)=C[C@@H](C(=O)O1)[C@]34O)O2 | 7.42 µM (active) | 
COP(=O)(OC)C(O)C(Cl)(Cl)Cl (stereo not given) |  | inactive
CN(C)NC(=O)CCC(=O)O |  | inactive
C[Si](Cn1cncn1)(c1ccc(F)cc1)c1ccc(F)cc1 |  | inactive
CCC(CC)Nc1c([N+](=O)[O-])cc(C)c(C)c1[N+](=O)[O-] | 15 µM (active) | 
CCCOCC(=Nc1ccc(Cl)cc1C(F)(F)F)n1ccnc1 | 29 µM (active) | 
CCOP(=S)(OCC)SCCSCC |  | inactive
COc1ccc(C(=CC(=O)N2CCOCC2)c2ccc(Cl)cc2)cc1OC |  | inactive
CC1=NNC(=O)N(/N=C/c2cccnc2)C1 |  | inactive
C#CC(C)(C)NC(=O)c1cc(Cl)cc(Cl)c1 |  | inactive

SMILES | AC50 | outcome
CON=C(C(=O)OC)c1ccccc1CON=C(C)c1cccc(C(F)(F)F)c1 |  | inactive
O=c1ccc(=O)[nH][nH]1 |  | inactive
CC1(C(=O)Nc2ccc(O)c(Cl)c2Cl)CCCCC1 |  | inactive
C[N+]1(C)CCCCC1 |  | inactive
CCc1cccc(C)c1N(C(=O)CCl)C(C)COC (stereo not given) | 14.2 µM (active) | 
Cc1nn(-c2cc(NS(C)(=O)=O)c(Cl)cc2Cl)c(=O)n1C(F)F |  | inactive
CCOP(=O)(NC(C)C)Oc1ccc(SC)c(C)c1 (stereo not given) |  | inactive
C#CCC1=C(C)C(OC(=O)C2C(C=C(C)C)C2(C)C)CC1=O (stereo not given) | 14.8 µM (active) | 
CCCCN(CC)c1c([N+](=O)[O-])cc(C(F)(F)F)cc1[N+](=O)[O-] | 26.5 µM (active) | 
CCCSP(=O)(OCC)SCCC |  | inactive
CCOC(=O)CC(SP(=O)(OC)OC)C(=O)OCC (stereo not given) |  | inactive
CN1COCN(Cc2cnc(Cl)s2)C1=N[N+](=O)[O-] |  | inactive
Nc1nc(N)nc(NC2CC2)n1 |  | inactive
CCOC(=O)COc1cc(-c2nn(C)c(OC(F)F)c2Cl)c(F)cc1Cl |  | inactive
CC(C1CC1)C(O)(Cn1cncn1)c1ccc(Cl)cc1 (stereo not given) |  | inactive
CCOP(=S)(OCC)Oc1ccc([N+](=O)[O-])cc1 | 20 µM (active) | 
Cc1ccn2nc(S(=O)(=O)Nc3c(F)cccc3F)nc2n1 |  | inactive
COP(=O)(OC)OC(Br)C(Cl)(Cl)Br (stereo not given) | 26.4 µM (active) | 
CCOP(=S)(OCC)OC(Cl)C(Cl)(Cl)Cl (stereo not given) |  | inactive
CCOP(=S)(OCC)Oc1cc(C)nc(C(C)C)n1 |  | inactive
